The campaign covered roughly 5,500 compounds. About 2,000 (36%) were called active. Not shown: some 18% with an inconclusive outcome. No stated cut-off is given here; in the data, active means normalized growth mostly below about 0.91 (no sharp cut-off); inconclusive means no clear call, values can overlap the other calls; inactive means mostly above about 0.92. Some of the results follow.
Assay: chemical genetic growth profiling, strain panel (AID 1159580);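 further: tested at 20 µM; growth read once vehicle control cultures reached saturation at 30 °C; 1 = growth at the plate median or of vehicle wells; lower values mean less growth of the strain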
Conditions: growth OD

Measured: normalized growth

CC(=O)N1CCN(c2ccc(OCC3CO[C@](Cn4ccnc4)(c4ccc(Cl)cc4Cl)O3)cc2)CC1 (some centres undefined)
active: S. cerevisiae deletion strains, locus YJL187C, strain SWE1, active compounds read low 0.0925 | S. cerevisiae deletion strains, locus YJR043C, strain POL32, active compounds read low 0.094 | S. cerevisiae deletion strains, locus YJR066W, strain TOR1, active compounds read low 0.0283 | S. cerevisiae deletion strains, locus YJR075W, strain HOC1, active compounds read low 0.0852 | S. cerevisiae deletion strains, locus YKL068W, active compounds read low 0.931 | S. cerevisiae deletion strains, locus YKL085W, strain MDH1 (second series), active compounds read low 0.795 | S. cerevisiae deletion strains, locus YKL085W, strain MDH1, active compounds read low 0.795 | S. cerevisiae deletion strains, locus YKL160W, strain elf1, active compounds read low 0.104 | S. cerevisiae deletion strains, locus YKL190W, strain CNB1, active compounds read low 0.0638 | S. cerevisiae deletion strains, locus YKR001C, strain vps1, active compounds read low 0.112 | S. cerevisiae deletion strains, locus YKR026C, strain gcn3, active compounds read low 0.168 | S. cerevisiae deletion strains, locus YKR091W, strain srl3, active compounds read low 0.108 | S. cerevisiae deletion strains, locus YLL001W, strain dnm1, active compounds read low 0.102 | S. cerevisiae deletion strains, locus YLL026W, active compounds read low 0.0778 | S. cerevisiae deletion strains, locus YLL041C, strain sdh2, active compounds read low 0.0858 | S. cerevisiae deletion strains, locus YLR027C, strain aat2, active compounds read low 0.0792 | S. cerevisiae deletion strains, locus YLR039C, strain RIC1, active compounds read low 0.444 | S. cerevisiae deletion strains, locus YLR058C, strain SHM2, active compounds read low 0.072 | S. cerevisiae deletion strains, locus YLR102C, strain apc9, active compounds read low 0.0929 | S. cerevisiae deletion strains, locus YLR113W, strain HOG1, active compounds read low 0.16 | S. cerevisiae deletion strains, locus YLR221C, strain rsa3, active compounds read low 0.0852 | S. cerevisiae deletion strains, locus YLR258W, strain gsy2, active compounds read low 0.0919 | S. cerevisiae deletion strains, locus YLR262C, strain YPT6 (second series), active compounds read low 0.314 | S. cerevisiae deletion strains, locus YLR262C, strain YPT6, active compounds read low 0.523 | S. cerevisiae deletion strains, locus YLR268W, strain sec22, active compounds read low 0.0953 | S. cerevisiae deletion strains, locus YLR320W, strain mms22, active compounds read low 0.104 | S. cerevisiae deletion strains, locus YLR330W, strain CHS5, active compounds read low 0.0775 | S. cerevisiae deletion strains, locus YLR342W, strain FKS1 (second series), active compounds read low 0.0863 | S. cerevisiae deletion strains, locus YLR342W, strain FKS1, active compounds read low 0.0875 | S. cerevisiae deletion strains, locus YLR357W, strain rsc2, active compounds read low 0.231 | S. cerevisiae deletion strains, locus YLR370C, strain arc18, active compounds read low 0.0894 | S. cerevisiae deletion strains, locus YLR371W, strain rom2, active compounds read low 0.104 | S. cerevisiae deletion strains, locus YLR384C, strain iki3, active compounds read low 0.0857 | S. cerevisiae deletion strains, locus YLR418C, strain cdc73, active compounds read low 0.123 | S. cerevisiae deletion strains, locus YML016C, strain PPZ1, active compounds read low 0.0722 | S. cerevisiae deletion strains, locus YML032C, strain rad52, active compounds read low 0.112 | S. cerevisiae deletion strains, locus YML120C, strain ndi1, active compounds read low 0.0823 | S. cerevisiae deletion strains, locus YML124C, strain tub3, active compounds read low 0.0927 | S. cerevisiae deletion strains, locus YMR058W, strain fet3, active compounds read low 0.0959 | S. cerevisiae deletion strains, locus YMR078C, strain ctf18, active compounds read low 0.112 | S. cerevisiae deletion strains, locus YMR125W, strain sto1, active compounds read low 0.102 | S. cerevisiae deletion strains, locus YMR129W, active compounds read low 0.0847 | S. cerevisiae deletion strains, locus YMR205C, strain PFK2, active compounds read low 0.141 | S. cerevisiae deletion strains, locus YMR223W, strain ubp8, active compounds read low 0.105 | S. cerevisiae deletion strains, locus YMR231W, strain pep5, active compounds read low 0.403 | S. cerevisiae deletion strains, locus YMR263W, strain SAP30, active compounds read low 0.157 | S. cerevisiae deletion strains, locus YMR307W, strain GAS1, active compounds read low 0.159 | S. cerevisiae deletion strains, locus YNL067W, strain RPL9B, active compounds read low 0.0729 | S. cerevisiae deletion strains, locus YNL071W, strain lat1, active compounds read low 0.0698 | S. cerevisiae deletion strains, locus YNL183C, strain NPR1, active compounds read low 0.0744 | S. cerevisiae deletion strains, locus YNL209W, strain ssb2, active compounds read low 0.195 | S. cerevisiae deletion strains, locus YNL233W, strain BNI4, active compounds read low 0.0732 | S. cerevisiae deletion strains, locus YNL248C, strain rpa49, active compounds read low 0.0896 | S. cerevisiae deletion strains, locus YNL250W, strain rad50, active compounds read low 0.896 | S. cerevisiae deletion strains, locus YNL271C, strain bni1, active compounds read low 0.906 | S. cerevisiae deletion strains, locus YNL298W, strain CLA4, active compounds read low 0.246 | S. cerevisiae deletion strains, locus YNL307C, strain MCK1, active compounds read low 0.0791 | S. cerevisiae deletion strains, locus YNL322C, strain KRE1 (second series), active compounds read low 0.115 | S. cerevisiae deletion strains, locus YNR049C, strain mso1, active compounds read low 0.0955 | S. cerevisiae deletion strains, locus YNR052C, strain pop2, active compounds read low 0.144 | S. cerevisiae deletion strains, locus YOL147C, strain pex11, active compounds read low 0.0768 | S. cerevisiae deletion strains, locus YOR001W, strain rrp6, active compounds read low 0.0988 | S. cerevisiae deletion strains, locus YOR061W, strain CKA2, active compounds read low 0.125 | S. cerevisiae deletion strains, locus YOR069W, strain VPS5, active compounds read low 0.0927 | S. cerevisiae deletion strains, locus YOR070C, strain gyp1, active compounds read low 0.0793 | S. cerevisiae deletion strains, locus YOR080W, strain dia2, active compounds read low 0.096 | S. cerevisiae deletion strains, locus YOR083W, strain WHI5, active compounds read low 0.136 | S. cerevisiae deletion strains, locus YOR106W, strain vam3, active compounds read low 0.116 | S. cerevisiae deletion strains, locus YOR136W, strain idh2, active compounds read low 0.112 | S. cerevisiae deletion strains, locus YOR144C, strain elg1, active compounds read low 0.0877 | S. cerevisiae deletion strains, locus YOR184W, strain ser1, active compounds read low 0.0917 | S. cerevisiae deletion strains, locus YOR231W, strain MKK1, active compounds read low 0.157 | S. cerevisiae deletion strains, locus YOR265W, strain rbl2, active compounds read low 0.0927 | S. cerevisiae deletion strains, locus YOR270C, strain vph1, active compounds read low 0.112 | S. cerevisiae deletion strains, locus YOR290C, strain snf2, active compounds read low 0.0982 | S. cerevisiae deletion strains, locus YOR316C, strain cot1, active compounds read low 0.0844 | S. cerevisiae deletion strains, locus YPL051W, strain arl3, active compounds read low 0.141 | S. cerevisiae deletion strains, locus YPL078C, strain atp4, active compounds read low 0.0953 | S. cerevisiae deletion strains, locus YPL106C, strain sse1, active compounds read low 0.137 | S. cerevisiae deletion strains, locus YPL240C, strain hsp82, active compounds read low 0.09 | S. cerevisiae deletion strains, locus YPL256C, strain CLN2, active compounds read low 0.182 | S. cerevisiae deletion strains, locus YPR119W, strain clb2, active compounds read low 0.105 | S. cerevisiae deletion strains, locus YPR163C, strain tif3, active compounds read low 0.105 | S. cerevisiae deletion strains, locus YPR167C, strain met16, active compounds read low 0.1 | S. cerevisiae deletion strains, strain wtn01, active compounds read low 0.0951 | S. cerevisiae strains, strain wild type, active compounds read low 0.0668
inactive: S. cerevisiae deletion strains, locus YKL009W, strain mrt4, active compounds read low 0.994 | S. cerevisiae deletion strains, locus YOL012C, strain htz1 0.25 | S. cerevisiae deletion strains, locus YPR141C, strain kar3, active compounds read low 0.971
